The source of these data is PubChem BioAssay (NCI).

The panel holds about 83,000 compounds, 20% with a hit somewhere; the sample as a whole holds those more often.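 Assay: single dose, 48 h. Readout: percent growth (0 = no net growth; negative = cell death). Active: <10.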 Values without a mark were called inactive. The source made the active and inactive calls.

This test deals with SR leukemia. As to the kind of experiment: NCI-60 one-dose screen, 48 h (100 = growth as untreated, 0 = no growth, -100 = all killed). The conditions noted are these: 10 µM unless noted. On the procedure: Growth inhibition of the SR human tumor cell line is measured as a screen for anti-cancer activity. Cells are grown in 96 well plates and exposed to the test compound for 48 hours. Compounds are tested at a single concentration, which is 10^-5 M for most compounds. The reported endpoint is percent growth (GI% or GIPRCNT), where numbers from 0 - 100% represent growth inhibition, and numbers from -100% - 0 represent cell death. For example, a value of 40 represents 60% growth inhibition. A value of 0 means no net growth occurred over the course of the experiment. A value of -40 indicates 40% of cells at the beginning of the experiment died by the end of the experiment. A value of -100 means all cells are dead at the end of the experiment.
NCI-60 Human Tumor Cell Lines Screen was performed using the standard one-dose NCI protocol, which is described in more detail at https://dtp.cancer.gov/discovery_development/nci-60/default.htm.
Compounds with GIPRCNT values below 10 were considered active. Activity score was based on GIPRCNT using the following formula: […]
Score is 0 for GIPRCNT values of 100 or above, 50 for GIPRCNT values of 0, and 100 for GIPRCNT values of -100.
On to `Cc1cc(Nc2c3ccccc3nc3ccccc23)ccc1NS(C)(=O)=O`, for which the growth was -6.9% (active).

Regarding `Oc1ccc(-c2nnc3c4[nH]ccc4ncn23)cc1`, the growth was 82.4%.

On to `CCCCOC(=O)c1cc(O)c(O)c(O)c1`, for which the growth is 44.5%.

As to `CN1C2CCC1/C(=C\c1ccc(Cl)cc1)C(=O)/C2=C/c1ccc(Cl)cc1`, the growth is 24.5%.

For the compound `Cc1nn(-c2ccccc2)c2nc3c(nc12)C1=NCCN1C(c1ccc(Cl)cc1)N3` (stereo not given), the growth is 6.3% (active).

In the case of `ClCc1c(Cl)c(Cl)c(Cl)c(CCl)c1Cl`, the growth is 4.07% (active).

On to `COc1ccccc1CNCCCN1C(=O)c2ccc3c4c(ccc(c24)C1=O)C(=O)N(CCCNCCCN)C3=O`, for which the growth was 10%.

On to `O=S1(=O)NCCCN1CCNc1nccc(-c2c(-c3cccc(O)c3)nc3sccn23)n1`, for which the growth was 23.2%.

`COc1cc(/C=C/c2cc(/C=C/c3ccc(O)c(OC)c3)n(C(=O)c3ccccc3Br)n2)ccc1O`: the growth was -4.77% (active).

For `Cc1ccncc1NC=O`, the growth was 93.8%.

Regarding `COc1ccc(C2=NNC(c3ccc(Oc4nc5c(c(=O)n(C)c(=O)n5C)n4C)c(OC)c3)C2)cc1` (stereo not given), the growth is 62.7%.

Take `Nc1ncnc2c1N=C(c1ccc3c(c1)OCO3)CC(c1ccc(Cl)cc1)N2` (stereo not given): the growth was 41.3%.

As for `COc1ccc(-c2cc(-c3cn(-c4cccc(Cl)c4)nc3-c3ccc(OC)cc3)[nH]c(=S)n2)cc1`, the growth is 75.3%.

With `COc1ccc2c(c1)C1=NN(C(=O)CO)[C@H](c3ccc(OC(F)(F)F)cc3)[C@@H]1CC2`, the growth is 69.2%.

Take `NC(CCC(=O)NC(CS)C(=O)NCC(=O)O)C(=O)O` (stereo not given): the growth was 97.3%.

Regarding `COc1ccc(-c2cnc(-c3ccncc3-c3cccc(OC)c3)o2)cc1`, the growth is 10.2%.

In the case of `CCN(CC)CCCC(C)Nc1ccnc2ccc(Oc3ccccc3)cc12` (stereo not given), the growth is 14.6%.

Turning to `Cc1ccc(C(CN(C)C)C(=O)c2ccccc2)cc1` (stereo not given), the growth is -29.2% (active).

Take `COc1ccc(CNc2c3ccccc3nc3ccc(OC)cc23)cc1`: the growth was -15.5% (active).

On to `Cc1ccc([C@H]2c3[nH]c4ccccc4c3C[C@H]3C(=O)N(CCCCCCC(=O)NO)CC(=O)N23)cc1`, for which the growth is 10.6%.

On to `NC(=O)c1ccc[n+](Cc2ccccc2)c1`, for which the growth is 109%.

As for `CC1=C(O)C(=O)CC1`, the growth was 78.4%.

As to `C=C1C[C@@]2(C)C(CC[C@]3(C)C2CC=C2C4CC(C)(C)C[C@@H](OC(=O)/C(C)=C\C)[C@]4(C(=O)O)CC[C@]23C)C(C)(C)C1=O` (stereo not given in full), the growth is -0.663% (active).

On to `CCN(CC)c1ccc2c(cc1=O)[C@@H](NC(C)=O)CCc1cc(OC)c(OC)c(OC)c1-2`, for which the growth was -14.1% (active).

For `COc1cc(CN2CCC(N3CCCC3=O)c3ccccc32)cc(OC)c1OC` (stereo not given), the growth was 59.1%.

For the compound `O=C(c1ccccc1)C(CCc1ccccn1)CCc1ccccn1`, the growth was 83.3%.

Regarding `O=C(NCCN1CCCC1)n1cc(-c2ccncc2)c(-c2cc(O)cc(Cl)c2)n1`, the growth was 49.6%.

With `CCOC(=O)C1C(=O)C=C(c2cc(OC)c(OC)c(OC)c2)CC1c1sc(N(C)Cc2ccccc2)nc1Cl` (stereo not given), the growth is 80.8%.

As to `CN1C(=O)NC(Cc2c[nH]c3c(Cl)cccc23)C1=O` (stereo not given), the growth is 101%.

For the compound `O=C(Nc1ccc(-n2ccc3c(NC(=O)c4ccccc4)nccc32)cc1)c1ccc(N2CCOCC2)c(C(F)(F)F)c1`, the growth is 0.458% (active).

`CS(=O)(=O)c1ccc(Cl)c([N+](=O)[O-])c1`: the growth was 18.6%.

On to `FC(F)(F)c1nn[nH]n1`, for which the growth was 104%.

On to `O=C1N(Cc2ccccc2Cl)c2ccccc2C12NN=C(c1ccccc1)S2` (stereo not given), for which the growth was 40%.

As for `O=C(Nc1ccccc1)c1cc2ccccc2s1`, the growth is 82.1%.

As for `CC(C)(C)c1ccc(C(=O)Nc2sc3cc(O)ccc3c2C(N)=O)cc1`, the growth is 33.7%.

With `COc1cc(C2CC(c3ccc(Cl)cc3)=NN2C(C)=O)ccc1Oc1nc2c(c(=O)n(C)c(=O)n2C)n1C` (stereo not given), the growth was 78.5%.

Regarding `Cc1ccccc1NC(=O)c1sc2nc3c(cc2c1N)C(=O)CCC3`, the growth was 34.4%.

`c1ccc2c(N=NSc3ncnc4nc[nH]c34)c3ccccc3nc2c1`: the growth was -28.1% (active).

Turning to `COc1cccc(-c2cc(-c3cccs3)c(C#N)c(=O)[nH]2)c1`, the growth was 105%.

Take `COc1cnc2c(c1)C(=O)c1c-2n(CCCNC(C)C)c(=O)c2cc(Cl)ccc12`: the growth was -52.1% (active).
